Test results reported in the supplement of paper PMC6288085.
Where a name gives a salt, the structure may show the parent alone. ± gives the uncertainty stated by the source.

Tested on: Caenorhabditis elegans N2
Assay: food intake (mean delta OD600 / animal over 72 h) with 50 uM loxapine co-treatment (OD600 units per animal); higher = more food eaten (less suppression of loxapine-induced hyperphagia)
Conditions: first compound 33 µM, loxapine concentration 50 µM
Procedure: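 C. elegans N2 adults (FUDR-sterilised, day 1) in 96-well plates fed gamma-irradiated bacteria. Each library drug (MedChemExpress FDA-approved library) at 33 uM was combined with loxapine at 50 uM. Food intake was measured as bacterial clearance: the change in OD600 from day 1 to 72 h, normalised per animal (mean over 14-21 wells of about 10-12 worms). Drugs flagged for bacterial lysis or sickness were excluded by the authors.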

Row | SMILES | food intake
1 | O=[N+]([O-])C(Br)(CO)CO [bronopol] + CN1CCN(C2=Nc3ccccc3Oc3ccc(Cl)cc32)CC1 [loxapine] | 0.0259 ± 0.0077
2 | CN1[C@@H]2CC(O)C[C@H]1[C@@H]1O[C@@H]12 (some centres not stated) [scopine (hydrochloride)] + CN1CCN(C2=Nc3ccccc3Oc3ccc(Cl)cc32)CC1 [loxapine] | 0.00616 ± 0.012
3 | Oc1cccc2cccnc12 [8-hydroxyquinoline] + CN1CCN(C2=Nc3ccccc3Oc3ccc(Cl)cc32)CC1 [loxapine] | 0.0224 ± 0.0032
4 | CCC1(c2cccc(O)c2)CCCCN(C)C1 (configuration not stated) [meptazinol (hydrochloride)] + CN1CCN(C2=Nc3ccccc3Oc3ccc(Cl)cc32)CC1 [loxapine] | 0.0231 ± 0.0039
5 | COc1cc2c(cc1OC)C1CC(=O)C(CC(C)C)CN1CC2 (configuration not stated) [tetrabenazine] + CN1CCN(C2=Nc3ccccc3Oc3ccc(Cl)cc32)CC1 [loxapine] | 0.0274 ± 0.017
6 | Cc1ccc(O)cc1.Cc1cccc(O)c1.Cc1ccccc1O [cresol] + CN1CCN(C2=Nc3ccccc3Oc3ccc(Cl)cc32)CC1 [loxapine] | 0.0212 ± 0.0037
7 | O=C(N/N=C/c1ccc([N+](=O)[O-])o1)c1cc([N+](=O)[O-])cc([N+](=O)[O-])c1O [nifursol] + CN1CCN(C2=Nc3ccccc3Oc3ccc(Cl)cc32)CC1 [loxapine] | 0.0249 ± 0.0032
8 | COc1ccc(CN2CCNCC2)c(OC)c1OC [trimetazidine (dihydrochloride)] + CN1CCN(C2=Nc3ccccc3Oc3ccc(Cl)cc32)CC1 [loxapine] | 0.0224 ± 0.003
9 | C[N+](C)(C)CCCCCCCCCC[N+](C)(C)C [decamethonium (bromide)] + CN1CCN(C2=Nc3ccccc3Oc3ccc(Cl)cc32)CC1 [loxapine] | 0.0222 ± 0.0054
10 | CCCCCCCCCCC(=O)O[C@H]1CC[C@H]2[C@@H]3CCC4=CC(=O)CC[C@]4(C)[C@H]3CC[C@]12C [testosterone (undecanoate)] + CN1CCN(C2=Nc3ccccc3Oc3ccc(Cl)cc32)CC1 [loxapine] | 0.0238 ± 0.0023
11 | C=CCN1CC[C@]23c4c5ccc(O)c4O[C@H]2C(=O)CC[C@@]3(O)[C@H]1C5 [naloxone (hydrochloride)] + CN1CCN(C2=Nc3ccccc3Oc3ccc(Cl)cc32)CC1 [loxapine] | 0.0254 ± 0.0053
12 | C[C@]12CCC(=O)C(O)=C1CC[C@@H]1[C@@H]2CC[C@]2(C)C(=O)CC[C@@H]12 [formestane] + CN1CCN(C2=Nc3ccccc3Oc3ccc(Cl)cc32)CC1 [loxapine] | 0.0217 ± 0.0021
